Screening data (PubChem)
NPSR antag: neuropeptide S receptor (human) antagonism, cAMP; Potency, µM (titrated, usually from 38.3 µM), without a hit: top-dose activity change, negative = inhibition, actives largely listed as inhibitors; 220,000 tested, 1% active; CHO-NPSR cells, cAMP TR-FRET, antagonist mode; note: potency is the fitted concentration of half-maximal effect; % is set by controls: 0 for no effect and ±100 for the full control effect; nearly all actives have a fitted effect of over 50% in size
Target sequence (Q6W5P4 whole entry, looked up): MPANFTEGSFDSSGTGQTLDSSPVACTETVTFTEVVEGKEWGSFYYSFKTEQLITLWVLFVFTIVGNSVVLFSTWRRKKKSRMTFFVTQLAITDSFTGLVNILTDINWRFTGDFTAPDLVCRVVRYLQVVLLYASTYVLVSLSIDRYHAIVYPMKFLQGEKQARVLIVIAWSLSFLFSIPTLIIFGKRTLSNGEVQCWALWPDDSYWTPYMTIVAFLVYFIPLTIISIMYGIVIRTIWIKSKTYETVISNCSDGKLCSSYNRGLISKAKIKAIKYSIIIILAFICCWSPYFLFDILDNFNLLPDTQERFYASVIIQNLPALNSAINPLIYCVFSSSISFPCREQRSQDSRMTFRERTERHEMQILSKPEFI
HTT cytoprotect: cytoprotection in Huntington HTT-Q103 PC12 cell model. 230,000 tested, 0.14% active. PC12 HTT-Q103 induced, cytoprotection, ATP luminescence, 40 h. AID 1471. Potency, µM (titrated, usually from 56.4 µM), inactives show cytoprotection (ATP increase), usual class: activators; note: potency is the fitted concentration of half-maximal effect; % of control where 0% means no effect; nearly all actives have a fitted effect of over 45% in size
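Compounds added alongside 100 nM tebufenozide, which induces toxic Q103 huntingtin exon 1-GFP in stable PC12 cells; surviving cells quantified by luminescent ATP measurement. Medium: phenol red-free DMEM, 5% equine and 5% calf serum.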
IMPase inh: cell-permeable inhibitors of inositol monophosphatase (IMPase) | CHO-M1 cells, IP1 accumulation, HTRF TR-FRET ratio | inhibition (IP1 accumulation), % at 46.1 µM | 120,000 tested, under 10 active; active = well fitted curve in the direction sought with a large enough effect in the signal ratio, not every such curve was filed as active; inconclusive = small, poorly fitted or top-dose-only effect, or a change in a side signal; inactive = no such curve, though single readings can be large or run the other way; the % refers to the signal ratio;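 note: cells stimulated with carbachol in lithium chloride buffer; plate controls were DMSO basal wells for no effect and reference inhibitor wells for full effect; higher means more IMPase inhibition seen as more IP1 and lower FRET ratio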
Target sequence (P97697 whole entry, looked up): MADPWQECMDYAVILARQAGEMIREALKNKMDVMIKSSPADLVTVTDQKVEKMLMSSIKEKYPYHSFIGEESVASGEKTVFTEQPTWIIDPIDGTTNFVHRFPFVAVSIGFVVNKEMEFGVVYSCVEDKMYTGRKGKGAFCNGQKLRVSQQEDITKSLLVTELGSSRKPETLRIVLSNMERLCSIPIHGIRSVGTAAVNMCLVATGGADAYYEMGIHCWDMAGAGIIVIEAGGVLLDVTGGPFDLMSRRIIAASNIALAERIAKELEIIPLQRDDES
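Measured: the HTRF emission ratio (665/620 nm) plus the 620 nm donor channel, each fitted to the Hill equation to give AC50. Cells were CHO-M1 given compounds up to 46 uM and a 30 min carbachol stimulation at 37C.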
HTT aggregate: reduces HttQ103-GFP aggregates in PC12 cells; Potency, µM (titrated, usually from 46.1 µM), for the others: top-dose activity change, negative = inhibition, most hits filed as inhibitors; AID 1688; PC12 HttQ103-GFP aggregates, Acumen cytometry, 40 h; 220,000 tested, 1.1% active; note: potency is the fitted concentration of half-maximal effect; % is set by controls: 0 for no effect and ±100 for the full control effect; nearly all actives have a fitted effect of over 60% in size
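Steps: seed 1500 PC12 HTTQ103-GFP cells/well; add tebufenozide, 100 nM final; add compound titration; add ATPLite reagent; quantify GFP aggregates by laser scanning cytometry.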
LMNA splice mod: changes lamin A minigene splicing in HeLa cells; HeLa LMNA splicing GFP/RFP minigene ratio, 48 h; Potency, µM (titrated, usually from 46.1 µM), for the others: at the highest dose ratio change, negative = inhibition, most hits filed as inhibitors; 200,000 tested, 0.01% active; AID 1487; active = well fitted inhibition curve with a large enough effect in the signal ratio, with a control signal flat, not every such curve was filed as active; inconclusive = small, poorly fitted or top-dose-only effect, or effect the other way, or a change in a side signal; the % refers to the signal ratio; note: potency is the fitted concentration of half-maximal effect; % is set by controls: 0 for no effect and ±100 for the full control effect
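Read-out is the ratio of GFP to DsRed2 object intensity, acquired by 488 nm laser-scanning cytometry on HeLa lamin A-EGFP minigene reporter cells. Compound incubation 48 hrs at 37 °C in Opti-MEM with 2% FBS; DMSO 0.5% final.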
IMPase Li cell: cell-permeable IMPase inhibitors with lithium potentiation. AID 1457. CHO-M1 cells, IP1 TR-FRET (IP-One), carbachol + lithium. Potency, µM (series often up to 59.4 µM), without a hit: at the top dose activity, negative = IMPase inhibition, most hits filed as inhibitors. 210,000 tested, 0.35% active;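 note: IP1 builds up when IMPase is blocked and the TR-FRET signal falls; potency is the fitted concentration of half-maximal effect; plate controls were basal vehicle for no effect and high inhibitor control for full effect; nearly all actives have a fitted effect of over 50% in size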
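CHO-M1, 2000 cells/well, 16–30 h culture; cpd + low Li+, 30 min 37C; lysis with d2-IP1/Eu-anti-IP1 Ab, 10 min RT; TR-FRET 665/620 ratio and 620 channel; AC50 via Hill.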
An asterisk follows results filed as active; ? = inconclusive; . = no result shown; [ ] = another dose, or the depositor's remark. This is a sample that favours compounds with a hit; in the whole collection about 1.6% have one here. Unless noted, calls come from the whole dose curve; as a rule, active = well fitted curve in the direction sought with a large enough effect; inconclusive = small, poorly fitted or top-dose-only effect, or another doubt; inactive = no such curve, though single readings can be large; an effect the other way counts as inactive or inconclusive.

SMILES | NPSR antag | HTT cytoprotect | IMPase inh | HTT aggregate | LMNA splice mod | IMPase Li cell
CC1(C)O[C@@H]2C[C@H]3[C@@H]4CCC5=CC(=O)C=C[C@]5(C)[C@@]4(F)[C@@H](O)C[C@]3(C)[C@]2(C(=O)CO)O1 | -13.3% | . | . | -16.3% | ? | 4.0%
COc1cc(C(CCN2CCOCC2)c2c(OC)cc(OC)c3ccc(=O)oc23)cc(OC)c1OC (stereo not given) | . | -61.1% | . | . | . | 13.0%
CCOC(=O)N1CCC(Nc2ncnc3c2cnn3-c2ccc(C)cc2C)CC1 | -19.5%[46.1 µM] | -10.8% | 6.8 | 12.6µM* | ? | 27.8%[38.3 µM]
COc1ccc(N=Nc2nc(-c3ccccc3)c(-c3ccccc3)[nH]2)cc1 | -54.4% | 14.6%[10 µM] | . | ? | ? | 6.0%
c1cc2c(cc1-c1cnc3n1CCC3)OCCO2 | -4.9%[46.1 µM] | 26.3% | -4.9 | 25.1µM* | ? | 3.3%[38.3 µM]
O=C(CSc1nc2ccccc2s1)Nc1nccs1 | -10.9%[46.1 µM] | 3.2% | 6.4 | 20µM* | 5.0% | -5.4%[38.3 µM]
N#Cc1cc(NC(=O)c2ccc(F)cc2)c(=O)n2c1[nH]c1ccccc12 | -14.3% | -161.8% | . | 14.1µM* | ? | 5.4%
CC(C)c1ccc(-c2c(C#N)c(N)nc(SCC(=O)N3CCCCC3)c2C#N)cc1 | 10µM* | -44.0% | 0.6 | -2.9% | 4.3% | ?
C[C@@H]1CC2(OC(O)[C@]3(C)O[C@H]23)O[C@H]2C[C@@]3(C)[C@@H]4CC[C@H]5C(C)(C)C(O[C@@H]6OC[C@@H](O)[C@H](O)[C@H]6O)CC[C@@]56C[C@@]46CC[C@]3(C)[C@@H]12 (stereo not given in full) | . | -77.7% | . | . | . | 5.7%
CC(C)COC(=O)NCCCOC(=O)Nc1ccccc1 | -22.2%[46.1 µM] | -6.4%[0.074 µM] | 0.3 | 6.6% | ? | 0.0%[38.3 µM]
CCOC(=O)c1cnc2c(-c3ccc(Cl)cc3)cnn2c1C | -16.7% | 14.7%[10 µM] | . | -1.7%[9.22 µM] | ? | -1.3%
COc1ccccc1NC(=S)N(Cc1ccc(C)cc1)Cc1cccnc1 | -44.0% | -4.5% | . | 11.5% | . | -8.0%
O=C(O)[C@@H]1[C@@H](C(=O)NCc2ccccn2)[C@@H]2C=C[C@@H]1O2 | . | -14.4%[10 µM] | . | . | . | -0.5%
c1ccc(CCN(Cc2ccccc2)Cc2nc(C3CC3)no2)cc1 | 30.4% | 8.5%[10 µM] | . | 1.1%[9.22 µM] | . | 16.6%
CN(C)CCNC(=O)/C(=C/c1ccc(-c2ccc(Cl)cc2Cl)o1)NC(=O)c1ccccc1 | ? | . | . | 35.5µM* | ? | 16.7%
O=c1c(O)c(-c2cccs2)oc2ccccc12 | 15.8%[46.1 µM] | 17.3%[10 µM] | -19.1 | 11.2µM* | -23.4% | -4.7%
CC(=O)OC(C(=O)c1ccccc1)c1ccccc1 (stereo not given) | . | -28.6% | . | . | . | 9.2%
COc1ccc2[nH]c3c(NCCC4=CCCCC4)ncnc3c2c1 | -57.4% | -156.0% | . | 12.6µM* | . | 10.0%
CCCCCC(=O)O[C@]1(C(C)=O)CC[C@H]2[C@@H]3CCC4=CC(=O)CC[C@]4(C)[C@H]3CC[C@@]21C | 10µM* | . | . | ? | ? | 13.8%
O=C(/C=C/c1ccc2c(c1)OCO2)c1cccs1 | . | -20.6%[1.9 µM] | 9.4 | . | . | 7.8%
Cc1ccc(-c2cnc3n2CCCCC3)cc1 | 6.8% | -2.6%[10 µM] | . | 1.9% | -16.5%[46 µM] | 23.8%
CC(=O)[C@]1(O)Cc2c(O)c3c(c(O)c2[C@@H](O[C@H]2C[C@H](N)[C@H](O)[C@H](C)O2)C1)C(=O)c1ccccc1C3=O | -9.4%[46.1 µM] | -97.2% | . | 0.631µM* | ? | 42.1%
COC(=O)c1cc(C(=O)OC)cc(-n2c(C)cc(C(=O)CC#N)c2C)c1 | -8.8%[46.1 µM] | -8.1% | 1.3 | 25.5% | 6.7% | -13.8%[38.3 µM]
O=c1oc2cc(O)c(Cl)cc2c2ccccc12 | 7.94µM* | 36.4%[10 µM] | . | -17.7% | ? | 7.08µM*
CCOC(=O)c1c(-c2ccc(Cl)cc2)cn2ccccc12 | 0.7%[46.1 µM] | 0.1% | 1.8 | 11.0% | 13.6% | 28.2µM*
Nc1ncnc2c1ncn2[C@@H]1O[C@@H](CO)[C@H](O)[C@@H]1O | . | 0.1%[1.9 µM] | -0.9 | . | . | .
CC(NCC(O)COc1ccc(S(=O)(=O)N2CCOCC2)cc1)c1ccccc1 (stereo not given) | ? | 2.24µM* | . | -2.5% | ? | 11.9%
Cc1ccccc1-c1ccc2ncnc(N(C)C)c2c1 | . | -80.7% | . | . | ? | 5.9%
FC(F)(F)c1nnc2c(Sc3ccccc3)nc3ccccc3n12 | -6.9%[46.1 µM] | 20.0%[10 µM] | -11.2 | 0.5% | -13.9% | -23.9%
